Laboratory results from PubChem BioAssay (NCI).
Compounds without any hit were thinned out: in the full panel of roughly 79,000, 15% have a hit. Values without a mark were called inactive. Rule as the data show it: active = growth inhibition above about 70%; inactive = the rest. Where a SMILES comes first, the peptide text is derived from it. [ ]: non-standard residue; d: D form. ξ: configuration not given here. ξV = CC(C)C(N)C(=O)O

assay: NCI Yeast Anticancer Drug Screen. Data for the sgs1 mgt1 strain (AID 161);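 also: 0% = growth of cultures given vehicle only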; details: S. cerevisiae sgs1 mgt1 strain, at 50.0 µM, active compounds read high
How it was run: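 This yeast growth screen uses a strain with defined DNA-repair lesions; compound-treated growth is compared with vehicle-treated growth.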

SMILES | growth inhibition [%]
Nc1nc(N)nc(-c2ccc([N+](=O)[O-])o2)n1 | 29.9
O=C(O)CC1C(=O)OC2C3COC(=O)c4cc(O)c(O)c(O)c4-c4c(cc(O)c(O)c4O)C(=O)OC2C(OC(=O)c2cc(O)c(O)c4c2C1C(O)C(=O)O4)C(OC(=O)c1cc(O)c(O)c(O)c1)O3 (stereo not given) | 22.4
CSc1ncnc2c1ncn2CCC(=O)O | -42.1
CCN(CC)C(=O)C(C)n1cc(C)c(=O)[nH]c1=O (stereo not given) | -19.9
Cc1ccc(C(=O)c2ccccc2)cc1 | -11.8
Nc1cnccc1NCC(O)c1ccccc1 (stereo not given) | -6.65
N#Cc1cc([N+](=O)[O-])ccc1NC(=O)/C(=N\NC(=O)c1ccncc1)C(c1cnc2ccc([N+](=O)[O-])cc2n1)[N+](=O)[O-] (stereo not given) | -11.1
C=C(CN(C)C)c1ccccn1 | -2.3
Nc1ccc(N=Nc2ccc(OCCN(CCO)CCO)cc2)c(N)n1 | 8.8
CC1Cn2c(nccc2=O)S1 (stereo not given) | -33.4
CC(C)C1c2ccccc2C(=O)C1C(N)=O (stereo not given) | -12.8
CCN(CC)S(=O)(=O)c1ccc(N)cc1 | 25.4
CC(C)C(N)C(=O)NCC(=O)NCC(=O)O (stereo not drawn) (H-[ξV]-Gly-Gly-OH) | -20.4
CN1CC2(CO)C(c3ccccn3)N(C)C(c3ccccn3)C(CO)(C1)C2O (stereo not given) | -10.7
CCCCN1C(=O)c2cc(=O)[nH]c(O)c2C1C (stereo not given) | -25.9
CCCCCN(CCCCC)CC(O)c1cc(-c2ccccc2)nc2c(Cl)cc(Cl)cc12 (stereo not given) | 26.5
O=C(Nc1cccc(O)c1)C(O)C(O)C(O)C(O)CO (stereo not given) | 18.2
CCN(CC)CCSc1cc(C)c2ccc(N)nc2n1 | 6.6
CCN1CCCN(CC)C1=O | -4.4
C[Si](C)(C)O[Si](C)(C)CCl | -3.1

SMILES | growth inhibition [%]
CCN(CC)C(=O)Cn1c2c(c3ccccc31)CCCC2 | 2.2
COc1cc(O)c(C(=O)C2Cc3ccccc32)c(OC)c1 (stereo not given) | 24.1
C=C/C=N/Nc1ccc([N+](=O)[O-])cc1[N+](=O)[O-] | 2.2
NCCCCC(N)C(=O)O (stereo not given) | -33.9
CCOC(=O)c1c(O)csc1C | -7.45
CC(=O)OC(C)(C)[C@@H]1CC[C@H](C)C2=C(C1)[C@@H](C)CC2 | -23.9
NCc1ccc(S(=O)(=O)Nc2cc(Br)cc(Br)c2)cc1 | 30.2
COc1ccc(-n2[nH]nc(C(N)=O)c2=O)cc1 | -33.4
CN(C)Cc1cc(C(C)(C)CC(C)(C)C)cc(Br)c1O | 30.6
Cc1cc2[nH]c3c(C#N)c4c(c(=O)n3c2cc1C)CCCC4 | -7
COc1ccc(/C=C2\C(=O)N(C(=O)c3ccc(NC(C)=O)cc3)N=C2C)cc1 | -39.2
CC(O)CSCC(C)O (stereo not given) | -16.7
NNC(=S)N/N=C/C(Cl)=C(\Cl)C(=O)O | 1.8
COc1ccc(N)c(C(O)CCNC(C)=O)c1 (stereo not given) | -25.9
CCOc1ccc(N2N=C(C)CCC2=O)cc1 | 5.15
N#CCC(=O)N/N=C(\C(=O)Nc1ccc(Cl)c(Cl)c1)C1CN(c2ccccc2)N=C1N (stereo not given) | -11.8
CC(C)CCCC(C)C1CCC2C3CC=C4CC(P(=O)(c5ccccc5)c5ccccc5)CCC4(C)C3CCC12C (stereo not given) | -6.05
O=C(N/N=C/c1ccccn1)c1ccccc1 | 10.7
CCCCNC(C(=O)c1ccccc1)c1ccccc1 (stereo not given) | 0.45
CN1CCC=C(COC(=O)C(C)(C)C)C1 | -10.9

assay: NCI Yeast Anticancer Drug Screen. Data for the cln2 rad14 strain (AID 165);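 also: 0% = growth equal to vehicle treated cultures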; details: S. cerevisiae cln2 rad14 strain, at 50.0 µM, active compounds read high
How it was run: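 Growth inhibition, relative to vehicle-treated controls, is the read-out. The test organism is a yeast strain with defined genetic alterations, cln2 rad14.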

SMILES | growth inhibition [%]
Nc1nc(N)nc(-c2ccc([N+](=O)[O-])o2)n1 | 20.8
O=C(O)CC1C(=O)OC2C3COC(=O)c4cc(O)c(O)c(O)c4-c4c(cc(O)c(O)c4O)C(=O)OC2C(OC(=O)c2cc(O)c(O)c4c2C1C(O)C(=O)O4)C(OC(=O)c1cc(O)c(O)c(O)c1)O3 (stereo not given) | 5.15
CSc1ncnc2c1ncn2CCC(=O)O | 8.8
CCN(CC)C(=O)C(C)n1cc(C)c(=O)[nH]c1=O (stereo not given) | 5.35
Cc1ccc(C(=O)c2ccccc2)cc1 | -8.75
Nc1cnccc1NCC(O)c1ccccc1 (stereo not given) | -15.6
N#Cc1cc([N+](=O)[O-])ccc1NC(=O)/C(=N\NC(=O)c1ccncc1)C(c1cnc2ccc([N+](=O)[O-])cc2n1)[N+](=O)[O-] (stereo not given) | -16.1
C=C(CN(C)C)c1ccccn1 | -16.8
Nc1ccc(N=Nc2ccc(OCCN(CCO)CCO)cc2)c(N)n1 | 4.95
CC1Cn2c(nccc2=O)S1 (stereo not given) | 1.9
CC(C)C1c2ccccc2C(=O)C1C(N)=O (stereo not given) | -22.6
CCN(CC)S(=O)(=O)c1ccc(N)cc1 | -13.9
CC(C)C(N)C(=O)NCC(=O)NCC(=O)O (stereo not drawn) (H-[ξV]-Gly-Gly-OH) | -8.15
CN1CC2(CO)C(c3ccccn3)N(C)C(c3ccccn3)C(CO)(C1)C2O (stereo not given) | -6.2
CCCCN1C(=O)c2cc(=O)[nH]c(O)c2C1C (stereo not given) | -0.55
CCCCCN(CCCCC)CC(O)c1cc(-c2ccccc2)nc2c(Cl)cc(Cl)cc12 (stereo not given) | 18
O=C(Nc1cccc(O)c1)C(O)C(O)C(O)C(O)CO (stereo not given) | 10.6
CCN(CC)CCSc1cc(C)c2ccc(N)nc2n1 | 15.1
CCN1CCCN(CC)C1=O | -30.4
C[Si](C)(C)O[Si](C)(C)CCl | -10.2

SMILES | growth inhibition [%]
CCN(CC)C(=O)Cn1c2c(c3ccccc31)CCCC2 | 1.15
COc1cc(O)c(C(=O)C2Cc3ccccc32)c(OC)c1 (stereo not given) | 21.6
C=C/C=N/Nc1ccc([N+](=O)[O-])cc1[N+](=O)[O-] | 5.9
NCCCCC(N)C(=O)O (stereo not given) | 8.55
CCOC(=O)c1c(O)csc1C | -14.2
CC(=O)OC(C)(C)[C@@H]1CC[C@H](C)C2=C(C1)[C@@H](C)CC2 | 2.05
NCc1ccc(S(=O)(=O)Nc2cc(Br)cc(Br)c2)cc1 | 35.1
COc1ccc(-n2[nH]nc(C(N)=O)c2=O)cc1 | -22.6
CN(C)Cc1cc(C(C)(C)CC(C)(C)C)cc(Br)c1O | 28.8
Cc1cc2[nH]c3c(C#N)c4c(c(=O)n3c2cc1C)CCCC4 | 2.75
COc1ccc(/C=C2\C(=O)N(C(=O)c3ccc(NC(C)=O)cc3)N=C2C)cc1 | -0.3
CC(O)CSCC(C)O (stereo not given) | 12.4
NNC(=S)N/N=C/C(Cl)=C(\Cl)C(=O)O | -2
COc1ccc(N)c(C(O)CCNC(C)=O)c1 (stereo not given) | -7.5
CCOc1ccc(N2N=C(C)CCC2=O)cc1 | -10.6
N#CCC(=O)N/N=C(\C(=O)Nc1ccc(Cl)c(Cl)c1)C1CN(c2ccccc2)N=C1N (stereo not given) | -44.4
CC(C)CCCC(C)C1CCC2C3CC=C4CC(P(=O)(c5ccccc5)c5ccccc5)CCC4(C)C3CCC12C (stereo not given) | -10.5
O=C(N/N=C/c1ccccn1)c1ccccc1 | 19.1
CCCCNC(C(=O)c1ccccc1)c1ccccc1 (stereo not given) | -16.6
CN1CCC=C(COC(=O)C(C)(C)C)C1 | 7.45
